Rows were chosen to be rich in hits. Some 17% of all compounds tested hit in one or more screens of this group.
HepG2 viability: kills HepG2 cells in TGF-b inhibitor counter-screen. HepG2 CAGA-GFP viability, ATP luminescence, 18 h. Potency, µM (doses to about 46.1 µM), without a hit: top-dose activity change, negative = cytotoxicity, actives largely listed as cytotoxic. hit rate 0.76% among 410,000
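HepG2 CAGA-GFP cells (1000/well, DMEM with 1% FBS) received compound, then TGF-beta at 500 pg/mL final, and were incubated 18 hours at 37 degrees C. Viability was read by CellTiter-Glo luminescence. Media-only wells were set as complete cell-killing and DMSO as no toxicity.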
TGFb SMAD3 inh: TGF-b pathway inhibition | hit rate 1.2% among 410,000 | HepG2 CAGA-GFP TGF-b/SMAD3 reporter, GFP fluorescence, 18 h; TGF-beta stimulated, 500 pg/mL final | Potency, µM (highest dose often 46.1 µM), inactives show at the top dose activity, negative = inhibition, hits mostly inhibitors; further: on the % scale 0 is the no-effect control and ±100 the full control effect; nearly all actives have a fitted effect of over 65% in size
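Smad-responsive CAGA-GFP expression was quantified in HEPG2 cells exposed to compounds and 500 pg/mL final TGF-beta for 18 h at 37 degrees C; unstimulated wells defined full inhibition.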
TDP1 cell CPT: growth inhibition of DT40 Tdp1-/-;hTDP1 cells with camptothecin (screen for TDP1 inhibitors); AID 686979; chicken DT40 Tdp1-/-;hTDP1 cells + 20 nM CPT, ATP luminescence, 48 h; hit rate 12% among 420,000; Potency, µM (top dose mostly 46.2 µM), inactives show at the highest dose activity change, negative = growth inhibition, actives largely listed as inhibitors; further: on the % scale 0 is the no-effect control and ±100 the full control effect; nearly all actives have a fitted effect of over 55% in size
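Chicken DT40 Tdp1-/- cells stably complemented with human TDP1 were seeded at 400 cells/well in medium containing 20 nM camptothecin, exposed to pin-transferred compounds, and grown at 37 °C for at least 48 hr. Viability was read as ATP luminescence.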
TDP1 cell noCPT: qHTS for Inhibitors of human tyrosyl-DNA phosphodiesterase 1 (TDP1): qHTS in cells in absence of CPT | Potency, µM (top dose mostly 46.2 µM), for the others: top-dose activity change, negative = growth inhibition, most hits filed as inhibitors | DT40 Tdp1-/- hTDP1 cells, no CPT, ATP luminescence, 48 h | hit rate 15% among 420,000; further: on the % scale 0 is the no-effect control and ±100 the full control effect; nearly all actives have a fitted effect of over 55% in size
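Growth of hTDP1-complemented DT40 Tdp1-knockout cells is measured by ATP luminescence after at least 48 hr compound exposure at 37 °C, with DMSO substituting for the 20 nM CPT used in the parallel screen.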
ATXN viability: cell viability loss in ATXN counter-screen; S2 cells (HEK-293 line with an ATXN2-luciferase reporter) viability, CellTiter-Fluor protease fluorescence, 24 h; hit rate 0.49% among 400,000; Potency, µM (titrated, usually from 56.7 µM), usual class: cytotoxic; further: nearly all actives have a fitted effect of over 40% in size
ATXN2 expr inh: ATXN2 expression inhibition. Potency, µM (highest dose often 57 µM), inactives show at the highest dose activity change, negative = inhibition, most hits filed as inhibitors. HEK-293 ATXN2-luciferase reporter, luminescence, 24 h. AID 1745845. hit rate 0.72% among 360,000; further: on the % scale 0 is the no-effect control and ±100 the full control effect; nearly all actives have a fitted effect of over 55% in size
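ATXN2-luciferase reporter cells (luciferase flanked by upstream and downstream ATXN2 gene portions) were treated 24 h at 37 °C with compounds at up to 57 uM. SteadyGlo luminescence gave expression; GF-AFC fluorescence gave viability.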
* hit, by the source's call; i = inactive; ? = inconclusive; . = no result given; [ ] = dose if it differs, or a comment. The call rests on the fitted dose curve; in most records, active means well fitted curve in the direction sought with a large enough effect; inconclusive means small, poorly fitted or top-dose-only effect, or another doubt; inactive means no such curve, though single readings can be large; an effect the other way counts as inactive or inconclusive. Potency means the concentration at half of the fitted maximal effect.

SMILES	HepG2 viability	TGFb SMAD3 inh	TDP1 cell CPT	TDP1 cell noCPT	ATXN viability	ATXN2 expr inh
C=C1[C@@H]2CC[C@@H](C2)C1(C)C	.	.	14%	-9%	.	.
COc1cc(OC)c2c(OC)c(-c3ccc4c(c3)OCO4)c(=O)oc2c1	.	.	-5%	-25%	.	.
COc1ccc(CN2CCN(Cc3ccccc3)C(CCO)C2)cc1OC (centres undefined)	-3%	1%	-30%	-13%	i	1%
CSc1cccc(NC(=O)C2CCCN(S(=O)(=O)c3ccc(F)cc3)C2)c1 (centres undefined)	2%	10%	10µM*	8.2µM*	i	-20%
CCOC(=O)c1ccc(Nc2ncnc3c2cnn3C)cc1	-21%	1%	?	?	i	6%
COc1ccc(NC(=O)c2c(NCc3ccc(N(C)C)cc3)sc3c2CCC3)cc1	-25%	-12%	13µM*	10µM*	i	0%
Cc1cccc(-n2c(C)cc(C(=S)N3CCOCC3)c2C)c1C	8%	-12%	15µM*	18µM*	i	-5%
CC(=O)COc1ccc2c(-c3cccc([N+](=O)[O-])c3)cc(=O)oc2c1	-17%	-1%	?	23µM*	?	.
O=C(Nc1ccc2c(c1)OCCO2)C1c2ccccc2OCC(=O)N1Cc1cccnc1 (centres undefined)	.	.	9%	-1%	i	10%
CN(C)Cc1csc(Nc2ccc(C(=O)c3ccccc3)cc2)n1	-24%	-24%	18µM*	?	i	-12%
O=C(CN1C(=O)C(c2ccc(F)cc2)=NC12CCCCCC2)Nc1ccccc1Cl	-22%	?	?	23µM*	.	.
Cc1ccc(CN2CCN(Cc3nc(C(C)C)cs3)CC2CCO)cc1 (centres undefined)	0%	-22%	?	12µM*	i	.
CCn1cc(C(=O)NC(C)CCc2ccccc2)c(=O)c2cc(S(=O)(=O)N(C)C)ccc21 (centres undefined)	-13%	-5%	-16%	-28%	i	0%
COc1ccc(OCc2nc3ccccc3n2Cc2ccc(C(C)(C)C)cc2)cc1	-26%	16µM*	?	?	i	56%
COCCNC(=O)C(c1ccc(C)cc1)N(C(=O)CCC(=O)Nc1ccccn1)c1ccccc1C (centres undefined)	6%	11%	5%	?	i	5%
CN(C)CCN(Cc1ccco1)c1ccccn1	7%	24%	20%	-2%	i	-12%
CCOC(=O)/C(=C\C=C1/Sc2ccccc2N1CC)C(C)=O	-31%	276%	?	12µM*	.	-7%
Cc1ccc(/C=C2/SC(=S)N(CCCC(=O)Nc3ccc(O)cc3)C2=O)cc1	-52%	?	?	23µM*	?	2.5µM*
CCOC(=O)c1ccc(NC(=O)c2nc[nH]c2C(=O)NCCCCNC(=O)c2[nH]cnc2C(=O)Nc2ccc(C(=O)OCC)cc2)cc1	0%	-3%	?	4.6µM*	i	6%
COC(=O)C1CCN(C(=O)c2ccc(OC)c(S(=O)(=O)N3CCCc4ccccc43)c2)CC1	5%	-1%	?	?	?	-5%
COc1ccc(NCc2cccn2-c2nnc(N3CCOCC3)s2)cc1OC	-2%	-7%	-20%	?	i	-12%
O=C(/C=C/c1ccco1)Nc1cccc(S(=O)(=O)N2CCOCC2)c1	7%	-12%	-9%	-13%	i	15%
CCc1nnc(NS(=O)(=O)c2ccc(NC(=O)c3cccc(OC)c3)cc2)s1	9%	11%	6%	28%	i	11%
COC(=O)c1ccccc1NC(=O)Cn1c(-c2nonc2N)nc2ccccc21	-2%	-22%	0.79µM*	0.71µM*	?	-30%
CCOc1cc(CN2CCN(c3cccc(C(F)(F)F)c3)CC2)ccc1O	-45%	10%	16µM*	16µM*	i	-24%
SMILES	HepG2 viability	TGFb SMAD3 inh	TDP1 cell CPT	TDP1 cell noCPT	ATXN viability	ATXN2 expr inh
CCOc1cc(/C=N/NC(N)=O)cc(Br)c1OCc1ccccc1F	-1%	-10%	-27%	?	i	-30%
CCC1CN(CC(=O)NC(C)c2c(C)nn(C)c2C)Cc2cc(OC)ccc2O1 (centres undefined)	.	.	-4%[9.04 µM]	-2%	i	.
O=C(O)/C=C/c1ccc([N+](=O)[O-])o1	15%	7%	-2%	-28%	i	3%
Cc1ccccc1Cc1c(C)nc2nc(SCC(=O)NC(C)c3ccccc3)nn2c1C (centres undefined)	-4%	-28%	16µM*	?	?	-9%
O=c1[nH]c2ccc(Cl)cc2c(-c2ccccc2)c1N1CCOCC1	-39%	-1%	-22%	-6%	i	-6%
COc1cccc(/C=C/C(=O)c2ccc(C)c([N+](=O)[O-])c2)c1	-39%	?	?	21µM*	i	-6%
Cc1cc2nc(-c3ccc(SCc4ccccc4C#N)nc3)[nH]c2cc1C	-26%	-1%	?	16µM*	?	-2%
O=C(Cn1cnc2c(cnn2-c2ccccc2)c1=O)Nc1cc(S(=O)(=O)N2CCOCC2)ccc1Cl	4%	2%	?	23µM*	i	5%
CN(Cc1cn(Cc2ccc(F)cc2)nn1)C1CN(Cc2cn(Cc3ccc(F)cc3)nn2)S(=O)(=O)C1 (centres undefined)	.	.	-26%	-22%	?	-1%
Cc1ccc(CNc2ncnc3c2c(-c2ccccc2)cn3-c2ccccc2)cc1	-10%	7%	?	-88%	?	-24%
COc1ccccc1C1CC(c2ccc(NS(C)(=O)=O)cc2)=NN1C(=O)c1ccccc1 (centres undefined)	-18%	-14%	-24%	?	?	.
COc1ccccc1C(=O)N/N=C(\C)c1cccnc1	-29%	0%	-1%	6%	i	16%
CN(Cc1ccccc1)c1nc2c(c(=O)[nH]c(=O)n2C)n1CCOc1ccccc1	-19%	3%	?	16µM*	i	-1%
COc1cccc(C(=O)Nc2ccc(Cl)c(-c3nc4ccccc4[nH]3)c2)c1	-6%	?	?	6.5µM*	?	?
COc1ccc(NC(=O)CCS(=O)(=O)c2cc(Br)cc3c2N(C(C)=O)CC3)c(OC)c1	1%	17%	-22%	-9%	i	7%
COCCCNCCOc1ccccc1-c1ccccc1	0%	25%	13%	?	?	-16%

Bioassay records (PubChem)
